# Screening data from PubChem BioAssay.
# Sampled rows, rich in hits. Any-hit rate of the full collection: about 8.5%.
# ALDH1A1 inh = ALDH1A1 (human) enzyme inhibition. P00352. Purified ALDH1A1, NADH fluorescence, propionaldehyde substrate. Potency, µM (doses to about 75.3 µM), for inactives: at the top dose activity, negative = inhibition, actives largely listed as inhibitors. 7.3% of 220,000 active. AID 1030; active = well fitted inhibition curve with a large enough effect, not every such curve was filed as active; inconclusive = small, poorly fitted or top-dose-only effect, or another doubt; inactive = no such curve, though single readings can be large or run the other way;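 also: potency is read from the fitted curve at half-maximal effect; plate controls were no enzyme wells and a reference inhibitor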
# Sfp PPTase inh = Sfp phosphopantetheinyl transferase inhibition. Q9F4F7. Biochemical Sfp PPTase activity, qHTS. Potency, µM, inactives show largest response in the series, negative = inhibition, hits mostly inhibitors. 3.5% of 310,000 active. AID 1490;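 also: the enzyme is Sfp with the accession as filed and its product quenches rhodamine fluorescence; potency is read from the fitted curve at half-maximal effect; 0% = enzyme reaction without inhibitor and -100% = no enzyme wells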
#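 Buffer: 50 mM Hepes-Na pH 7.6, 10 mM MgCl2, 0.01% Nonidet P-40, 0.01% BSA. Enzyme 15 nM, pre-exposed to compound 15 min; substrates then added and fluorescence change tracked over 30 min.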
# GoLoco inh red = inhibitors of human Gai1-RGS12 GoLoco interaction (red fluorophore); 0.44% of 230,000 active; Gai1:RGS12 GoLoco peptide FP, rhodamine, 10 min; P63096; Potency, µM (doses to about 61.6 µM), for inactives: top-dose activity, negative = inhibition, usual class: inhibitors; active = well fitted inhibition curve with a large enough effect, not every such curve was filed as active; inactive = no such curve, though single readings can be large or run the other way; also: potency is read from the fitted curve at half-maximal effect; nearly all actives have a fitted effect of over 30% in size
# Target sequence (P63096 whole entry, looked up): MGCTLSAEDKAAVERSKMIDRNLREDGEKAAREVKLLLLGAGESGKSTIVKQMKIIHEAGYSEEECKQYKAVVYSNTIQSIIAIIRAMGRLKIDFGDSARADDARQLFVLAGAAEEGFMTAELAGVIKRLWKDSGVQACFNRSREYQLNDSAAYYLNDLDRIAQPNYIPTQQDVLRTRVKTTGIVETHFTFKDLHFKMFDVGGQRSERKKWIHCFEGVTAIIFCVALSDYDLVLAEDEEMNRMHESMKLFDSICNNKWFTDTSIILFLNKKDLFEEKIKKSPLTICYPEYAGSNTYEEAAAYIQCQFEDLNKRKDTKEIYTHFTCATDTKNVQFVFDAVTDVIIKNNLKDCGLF
# KDM4E inh = JMJD2E (human) inhibition | 1.6% of 230,000 active | JMJD2E catalytic domain, FDH-coupled NADH fluorescence (FDH is formaldehyde dehydrogenase) | Potency, µM (titrated, usually from 57.1 µM), for inactives: at the highest dose activity change, negative = inhibition, most hits filed as inhibitors; active = well fitted inhibition curve with a large enough effect, not every such curve was filed as active; inconclusive = small, poorly fitted or top-dose-only effect, or another doubt; inactive = no such curve, though single readings can be large or run the other way;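 also: potency is read from the fitted curve at half-maximal effect; 0% = wells with enzyme and -100% = buffer wells without enzyme; nearly all actives have a fitted effect of over 50% in size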
# NPSR antag = antagonists of human neuropeptide S receptor cAMP signaling; Q6W5P4; CHO-NPSR cells, cAMP TR-FRET, antagonist mode; Potency, µM (highest dose often 38.3 µM), inactives show top-dose activity change, negative = inhibition, most hits filed as inhibitors; 1% of 220,000 active; also: potency is read from the fitted curve at half-maximal effect; nearly all actives have a fitted effect of over 50% in size
# Target sequence (Q6W5P4 whole entry, looked up): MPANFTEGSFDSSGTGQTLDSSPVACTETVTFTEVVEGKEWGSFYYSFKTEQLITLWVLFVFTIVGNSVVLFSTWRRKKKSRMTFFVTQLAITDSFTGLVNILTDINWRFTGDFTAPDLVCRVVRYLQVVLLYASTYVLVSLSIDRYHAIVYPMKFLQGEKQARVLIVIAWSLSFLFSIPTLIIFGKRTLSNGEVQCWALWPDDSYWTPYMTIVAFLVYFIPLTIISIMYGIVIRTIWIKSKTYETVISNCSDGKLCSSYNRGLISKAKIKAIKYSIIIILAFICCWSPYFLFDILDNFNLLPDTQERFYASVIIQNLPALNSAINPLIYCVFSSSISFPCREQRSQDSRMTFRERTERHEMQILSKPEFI
# FBPA coupling cs = counter-screen for Giardia aldolase inhibitors: coupling enzyme system; 0.67% of 290,000 active; activity change, negative = inhibition, % at 58.2 µM, hits read low; coupling enzyme system counterscreen, AmpLite Red fluorescence; AID 2472; in the data active = activity change below about -30%
#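 Compounds tested against the coupling enzymes alone at 57.5 uM final; readout was AmpLite Red fluorescence (525/598 nm) after 20 min at RT.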
# Starred values were filed as active, the others as inactive; u = inconclusive; x = no result given; ! = not confirmed by another sample; [ ] = another dose, or the depositor's remark. Unless noted, calls follow the shape of the dose curve; as a rule, active = well fitted curve in the direction sought with a large enough effect; inconclusive = small, poorly fitted or top-dose-only effect, or another doubt; inactive = no such curve, though single readings can be large; an effect the other way counts as inactive or inconclusive. Unless noted, % is scaled to controls: 0 for no effect and ±100 for the full control effect.
SMILES,ALDH1A1 inh,Sfp PPTase inh,GoLoco inh red,KDM4E inh,NPSR antag,FBPA coupling cs
C/C(=N/NC1=NCCN1)c1cn(C2=NCCN2)nc1C,-8.8%[13.5 µM],x,2.8%[14.2 µM],x,x,x
CCOc1ccc2nc(N3CCC(C(=O)N4CCN(C(=O)c5ccco5)CC4)CC3)sc2c1,15.8µM*,5.4%,-3.3%,5.3%,7.4%,-0.4
COC(=O)[C@@H]1C[C@H]1[C@@H](NC(=O)c1cccnc1)c1ccccc1,3.4%,9.8%,3.5%,6.4%,x,0.3
O=C(Cc1ccc(NC2=NC3CS(=O)(=O)CC3S2)cc1)NCc1ccccc1Cl (stereo not drawn),x,22.3%,x,x,x,-2.3
O=c1[nH]nc(SCCS(=O)(=O)c2ccc(F)cc2)n1-c1ccccc1,2.82µM*,10.7%,-1.3%,3.7%,-21.6%,-0.5
CCc1cccc2c(C(=O)CCl)c[nH]c12,8.91µM*,9.6%,x,0.1%,-4.5%[46.1 µM],2.0
Cc1cccc(NC(=O)CNCC(=O)Nc2cccc(C)c2C)c1C,x,9.5%,x,x,x,1.6
CCCN1C(=O)C(NC(=O)c2ccncc2)(C(F)(F)F)C2=C1CC(C)(C)CC2=O (stereo not drawn),7.08µM*,16.0%,4.4%,-1.4%,-22.8%[46.1 µM],3.7
O=S1(=O)CCOCCCN1Cc1ccc(Cl)cc1,x,17.1%,x,x,x,-0.3
COc1cccc(OCc2cc(C(=O)NCc3cnc4ccccn34)no2)c1,x,5.7%,x,x,x,x
CCN(CCO)c1ccc(NC(=S)Nc2cccc(S(=O)(=O)N(C)C)c2)cc1,25.1µM*,50.1µM*,1.4%,u,-10.7%,-40.6*
Cc1cc(C)c(C(=O)N2CCCC(CNS(=O)(=O)c3cccs3)C2)o1 (stereo not drawn),x,4.7%,x,x,x,x
CN(C)C(=O)[C@H]1C[C@H]1[C@@H](O)[C@H](CO)NC(=O)[C@H](COCc1ccccc1)NC(=O)OC(C)(C)C,x,7.3%,x,x,x,-6.3
COc1cc(C(=S)N2CCCC2)ccc1O,14.1µM*,u,-6.4%,-4.2%,3.6%[46.1 µM],1.0
Cc1ccc(NC(=O)COc2ccccc2)cc1Cl,x,13.1%,x,x,x,0.2
Cc1cc(Cl)ccc1NNC(=O)c1c(C)noc1C,u,-0.3%,8.9%,-8.5%,-11.6%,0.0
CCOC(=O)c1ccc(NC(=S)Nc2cccc(N)n2)cc1,u,8.91µM*,-0.8%,-10.7%,u,-29.9
O=C(O)CCc1ccc(-c2ccc(Cl)cc2)n1Cc1ccco1,u,-14.1%,1.8%,u,-21.2%[46.1 µM],15.3
Cc1cc2c(c(=O)n1-c1ccccc1)C1O[C@](c3ccsc3)(Cc3ccccc31)O2,x,-6.3%,x,x,x,-2.3
COC(=O)C1=C(C)N(Cc2ccc(C)cc2)C(=O)/C1=C\c1ccc(O)c(OC)c1,u,50.1µM*,-25.7%,-27.5%,-21.9%[46.1 µM],-12.3
Cc1ccc(S(=O)(=O)NNC(=S)Nc2ccccc2)cc1,7.51µM*,-14.8%,-2.5%,-2.8%,-2.2%[46.1 µM],0.5
CCOc1ccc(NC(=O)CSC(N)=O)cc1,2µM*,-11.2%,7.6%,-1.0%,8.7%[46.1 µM],3.8
CCc1cc(=O)oc2cc(OCC(=O)N3CCC(C(=O)O)CC3)ccc12,x,10.1%,x,x,x,-73.1*
CCN1CCN(CCCNC(=O)c2ccc3c(c2)NC(=O)/C(=C\c2cccc(C)c2)S3)CC1,x,35.5µM*,x,x,x,x
Cc1ccc(C(=O)N/C(=C\c2ccc(-c3ccccc3[N+](=O)[O-])o2)C(=O)NCCN(C)C)cc1,x,39.8µM*,x,x,x,-42.3*
SMILES,ALDH1A1 inh,Sfp PPTase inh,GoLoco inh red,KDM4E inh,NPSR antag,FBPA coupling cs
c1ccc(Nc2nc(-c3ccccn3)cs2)cc1,-3.6%,u,1.7%,9.0%,u,-1.3
Cc1cc(C)n(-c2cc(N3CCN(C(=O)c4ccc(C(C)(C)C)cc4)CC3)ccc2[N+](=O)[O-])n1,u,1.8%,-10.3%,-0.6%,u,0.3
CO[C@@H]1/C=C\O[C@]2(C)Oc3c(C)c(O)c4c(O)c(c(CN5CCN(C)CC5)c(O)c4c3C2=O)NC(=O)/C(C)=C\C=C[C@@H](C)[C@@H](O)[C@H](C)[C@@H](O)C(C)[C@H](OC(C)=O)[C@@H]1C (stereo partly drawn),10.3%[13.5 µM],x,6.8%[14.2 µM],x,x,x
Cn1c(SCC(=O)NNC(=S)Nc2ccccc2)nnc1-c1ccccc1,x,14.5%,3.5%,5.4%,2.4%,-2.9
COc1ccc(C2CC(c3ccccc3)Oc3cc(OC)ccc32)cc1 (stereo not drawn),x,u,x,x,x,-6.2
c1ccc(C2[C@H]3CN(Cc4cccnc4)[C@H](c4ccccc4)C34CC2(c2cccnc2)C4)cc1 (stereo partly drawn),u,56.2µM*!,7.9%,-1.8%,u,2.3
COc1ccccc1OC(C)C(=O)Nc1ccc(S(=O)(=O)N2CCN(C)CC2)cc1 (stereo not drawn),x,13.5%,x,x,x,2.3
CCOc1ccc(N2C(=O)CC(NCCNc3ccc([N+](=O)[O-])cn3)C2=O)cc1 (stereo not drawn),0.891µM*,6.7%,-8.4%,-16.2%,-6.6%,10.5
CCc1nc(N[C@@H](CC(C)C)C(=O)O)c2oc3ccccc3c2n1,0.891µM*,9.9%,2.1%,3.0%,-10.5%[46.1 µM],3.8
CC(=O)Nc1ccc(S(=O)(=O)Oc2ccc3c(c2)C(C)=CC(C)(C)N3)cc1,-8.5%,-3.1%,-1.8%,3.8%,-1.6%,-3.9
CCN1CCN(CC(O)COC(c2ccccc2)c2ccccc2C)CC1 (stereo not drawn),x,u,x,x,x,-4.0
N#Cc1cccc(NC(=O)Cn2c3[n+](c4ccc(C(F)(F)F)cc42)CCCCC3)c1,-6.2%,-0.8%,14.1µM*,-25.4%,8.2%,1.2
O=C(CCN1C(=O)C2C3C=CC(C3)C2C1=O)N1CCN(c2ccc([N+](=O)[O-])cc2)CC1 (stereo not drawn),6.31µM*,-0.5%,2.8%,-3.8%,9.4%,2.1
COc1ccc(-n2c(=O)cnc3cnc(N4CCNCC4)nc32)cc1,u,19.3%,7.3%,x,x,-1.9
O=C(O)CC12C[C@H]3C[C@@H](C1)CC(n1ncc(N4CCN(c5ccccc5)CC4)c(Cl)c1=O)(C3)C2,7.94µM*,-5.7%,120.6%,-7.6%,7.1%,0.6
Cn1c(NCCO)nc2c1c(=O)n(Cc1ccc(F)cc1)c(=O)n2C,x,6.7%,x,x,x,1.2
O=C(NC(c1ccccc1)c1ccccc1)c1ccc(Br)o1,0.794µM*,15.5%,0.6%,10.6%,-20.8%[46.1 µM],-2.8
O=C(CNS(=O)(=O)c1ccc(F)cc1)Nc1ccccc1,x,3.8%,x,x,x,x
Cc1nn(CC(=O)NCc2cccs2)c(=O)c2nn(-c3ccccc3)c(C)c12,x,-2.1%,x,x,x,-2.8
CC1(C)Cc2c(C#N)c(N3CCCC3)nc(-c3ccco3)c2CO1,u,17.8µM*,6.1%,u,-13.1%[46.1 µM],-1.4
COc1ccc(OC)c(C2C(C(=O)Nc3ccc(F)cc3)=C(C)Nc3nc(CCCO)nn32)c1 (stereo not drawn),-6.5%,-10.1%,-2.6%,-4.5%,0.8%[46.1 µM],-29.6
CC(=O)O[C@@]1(C(C)=O)CCC2C3C=C(Cl)C4=CC(=O)CC[C@]4(C)C3CC[C@]21C (stereo partly drawn),0.5%,-9.8%,8.0%,-2.1%,x,-0.8
O=C(Nc1ccc(CSc2ccccc2)cc1)c1ccco1,x,17.8%,x,x,x,x
